Common to all, as to assay: NCI-60 one-dose screen, 48 h (100 = growth as untreated, 0 = no growth, -100 = all killed)
Holding throughout (details): 10 µM unless noted

Assay [1] has as its system HCT-15 colon.
Assay [2] has as its system HT29 colon.
Assay [3] has as its system SNB-75 CNS.
The subject of assay [4] is SNB-19 CNS.
Assay [5] concerns U251 CNS.
The test system of assay [6] is PC-3 prostate.
The subject of assay [7] is SK-MEL-5 melanoma.
The test system of assay [8] is UACC-62 melanoma.
Assay [9] deals with LOX IMVI melanoma.
For assay [10], the system named is SK-MEL-28 melanoma.
For assay [11], the system named is SK-MEL-2 melanoma.
In assay [12] the test system is EKVX NSCLC.
The test system of assay [13] is SN12C renal.
Assay [14] deals with UO-31 renal.
The test system of assay [15] is TK-10 renal.
Assay [16] has as its system ACHN renal.
Assay [17] deals with CAKI-1 renal.
In assay [18] the test system is A498 renal.
In assay [19] the test system is CCRF-CEM leukemia.
The subject of assay [20] is MOLT-4 leukemia.

About 83,000 compounds went through this panel and 20% of them were active in at least one assay; those are over-represented in the sample as a whole.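 Interpretation: 100, growth as untreated; towards 0, rising growth inhibition; 0, no net growth; 0 to -100, cell death. Compounds scoring below 10 were considered active.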 Unmarked numbers belong to inactive results. Calls of active or inactive are those of the source.

Consider 7 compounds from PubChem BioAssay (NCI).

Consider `O=S(=O)(NCCCNc1nccc(-c2[nH]c(-c3ccccc3)nc2-c2ccc(F)c(O)c2)n1)c1cccc(F)c1`, for which the growth in assay [1] is 86%; in [2] it was 99.4%; in [3], 69.3%; in assay [4], 110%; in assay [5], 99.4%; in assay [6], 77.3%. Also, the growth in assay [7] was 46.5%; in assay [8], 18.2%; in assay [9], 70%; in assay [10], 31.8%; in [11], 39.2%; in assay [12], 99.8%. Moreover, the growth in assay [13] was 99.1%; in [14], 139%; in [15] it was 134%; in [16], 93.2%; in [17], 95.5%; in assay [18], 93.5%. The growth in assay [19] was 37%; in assay [20] it was 44.3%.

As for `N#C/C(=C\c1cccc2c1OCO2)C(=O)Nc1sc2c(c1C#N)CCCC2`, the growth was 102% in assay [1]; 124% in assay [2]; 102% in [3]; 95.4% in assay [4]; 96.9% in [5]; 109% in [6]. Further, the growth was 101% in assay [7]; 90.8% in assay [8]; 104% in assay [9]; 102% in [10]; 106% in [11]; 87.8% in assay [12]. Besides, the growth was 98.3% in assay [13]; 82.6% in [14]; 120% in assay [15]; 109% in [16]; 86.1% in [17]; 98.6% in assay [18]. Further, the values for the growth in [19] and in assay [20] were 108% and 102%, respectively.

Turning to `CCN1CCN(c2ccc(NC(=O)Nc3ccc4c(ccn4-c4ccnc(C(=O)NC)c4)c3)cc2C(F)(F)F)CC1`, the growth in assay [1] is 9.57% (active); in assay [2] it was -44.5% (active); in assay [3], 43.7%; in assay [4] it was 81%; in [5], 44.7%; in assay [6], 52.6%. In addition, the growth in assay [7] was 67.4%; in assay [8], 92.8%; in [9] it was -87.7% (active); in [10], -81% (active); in [11] it was 94.8%; in [12], 86.3%. Moreover, the growth in assay [13] was 90.8%; in assay [14], 71%; in assay [15], 113%; in assay [16], 74.7%; in [17], 79.3%; in assay [18], 81.1%. The figures for the growth in assay [19] and in assay [20] were 7.75% (active) and 10.9%, respectively.

For the compound `CCCC/C(=C\c1ccc(O)c(O)c1)C(=O)NC(Cc1ccccc1)C(=O)C(=O)NCCc1ccc(OC)cc1` (stereo not given), the growth is 93.4% in [1]; 105% in assay [2]; 86.9% in [3]; 91.2% in assay [4]; 103% in assay [5]; 94.4% in assay [6]. Also, the growth is 98.9% in [7]; 86.6% in [8]; 89.4% in [9]; 102% in assay [10]; 98.8% in [11]; 83.3% in assay [12]. In addition, the growth was 95.3% in assay [13]; 93.4% in assay [14]; 107% in assay [15]; 96.2% in [16]; 96.5% in assay [17]; 85.7% in assay [18]. In addition, the growth in assay [19] was 97%; in [20], 85.4%.

On to `Cc1ccc2c(n1)C(=O)C(Cl)=C(Nc1ccc(C)c(C)c1)C2=O`, for which the growth in [1] was 23.6%; in [2], 103%; in assay [3] it was 87.6%; in [4], 56.2%; in assay [5], 71.8%; in assay [6], 45.3%. Further, the growth in assay [7] was 6.91% (active); in [8] it was 49.3%; in assay [9], 0.982% (active); in [10], 58.3%; in [11], 40%; in assay [12], 52.6%. The growth is 0.141% (active) in assay [13]; 44% in [14]; 140% in assay [15]; 57% in assay [16]; 90% in [17]; 71.8% in assay [18]. For the same compound, the growth in assay [19] was 30.8%; in assay [20] it was 60.1%.

As to `Cc1ccc2c(n1)C(=O)C(Cl)=C(Nc1ccc(C(=O)OC(C)(C)C)cc1)C2=O`, the growth in assay [1] is -43.9% [9.25 µM] (active); in [2], 100% [9.25 µM]; in [3] it was 83.8% [9.25 µM]; in assay [4], 83.8% [9.25 µM]; in [5] it was 83.5% [9.25 µM]; in [6] it was 72.1% [9.25 µM]. Besides, the growth in assay [7] is 87.6% [9.25 µM]; in [8] it was 87.1% [9.25 µM]; in assay [9], -59.3% [9.25 µM] (active); in assay [10], 82.5% [9.25 µM]; in assay [11] it was 116% [9.25 µM]; in assay [12], 76.5% [9.25 µM]. Further, the growth in [13] is 88% [9.25 µM]; in [14], 46.4% [9.25 µM]; in assay [15] it was 83.9% [9.25 µM]; in [16], -21.5% [9.25 µM] (active); in assay [17], -34.8% [9.25 µM] (active); in assay [18] it was 110% [9.25 µM]. Besides, the growth was -23.2% [9.25 µM] (active) in assay [19] and -6.96% [9.25 µM] (active) in assay [20].

Regarding `Cc1ccc(C(=O)CSc2nnc(-c3ccc(-c4ccc(Cl)cc4)nc3C)o2)cc1`, the growth in assay [1] is 102%; in assay [2], 104%; in assay [3], 90.7%; in assay [4] it was 99.3%; in assay [5] it was 104%; in [6] it was 94.6%. The growth in assay [7] is 95%; in [8], 84.8%; in [9], 95.3%; in assay [10] it was 99.9%; in assay [11] it was 112%; in assay [12] it was 68.6%. Further, the growth in [13] was 99.7%; in assay [14], 93.9%; in assay [15], 191%; in assay [16], 95.4%; in [17], 95.8%; in assay [18], 98.2%. Besides, the values for the growth in [19] and in assay [20] were 108% and 103%, respectively.
